Source: PubChem BioAssay (NCATS)
Inconclusive results are not listed. Active and inactive are the calls of the source. The call rests on the fitted dose curve; in most records, active means well fitted curve in the direction sought with a large enough effect; inconclusive means small, poorly fitted or top-dose-only effect, or another doubt; inactive means no such curve, though single readings can be large; an effect the other way counts as inactive or inconclusive.

Columns and labels:
[1] = Quantitative High-Throughput drug screen in 47 multiple myeloma cell lines against the NCATS MIPE library collection: VP6_DJ cell viability assay (AID 1919867); settings: ATP luminescence, 48 h; series mostly up to 45.8 µM; further: nearly all actives have a fitted effect of over 40% in size; further: potency means the concentration at half of the fitted maximal effect
Procedure, shortened: (§1)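 Readout: median RLU from CellTiter-Glo after 5 min at room temperature. Preceding step was 48 h drug treatment of 500 cells/well at 37 °C, 5% CO2, with DMSO-only and media-only control wells.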

[2] = Quantitative High-Throughput drug screen in 47 multiple myeloma cell lines against the NCATS MIPE library collection: UTMC2_PLB cell viability assay (AID 1919868); settings: CellTiter-Glo ATP luminescence, 48 h; viability (% of DMSO control): at 45.8 µM (top of the series); further: nearly all actives have a fitted effect of over 55% in size; further: potency means the concentration at half of the fitted maximal effect
Procedure, shortened: as §1

[3] = Quantitative High-Throughput drug screen in 47 multiple myeloma cell lines against the NCATS MIPE library collection: PCM6_Riken cell viability assay (AID 1919870); settings: CellTiter-Glo ATP, 48 h; series mostly up to 45.8 µM; further: nearly all actives have a fitted effect of over 30% in size; further: potency means the concentration at half of the fitted maximal effect
Procedure, shortened: as §1

[4] = Quantitative High-Throughput drug screen in 47 multiple myeloma cell lines against the NCATS MIPE library collection: RPMI8226_ATCC cell viability assay (AID 1919871); settings: RPMI8226 myeloma viability, CellTiter-Glo ATP luminescence, 48 h; series mostly up to 45.8 µM; further: nearly all actives have a fitted effect of over 30% in size; further: potency means the concentration at half of the fitted maximal effect
Procedure, shortened: as §1

[5] = Quantitative High-Throughput drug screen in 47 multiple myeloma cell lines against the NCATS MIPE library collection: OPM2_DSMZ cell viability assay (AID 1919872); settings: OPM2 myeloma viability, CellTiter-Glo ATP luminescence, 48 h; series mostly up to 45.8 µM; further: nearly all actives have a fitted effect of over 30% in size; further: potency means the concentration at half of the fitted maximal effect
Procedure, shortened: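 Myeloma cell lines, 500 cells per well, exposed to MIPE 4.0 library compounds for 48 h at 37C, 5% CO2. Viability from ATP by CellTiter-Glo luminescence; normalised to DMSO (100%) and media-only (0%) wells.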

[6] = Quantitative High-Throughput drug screen in 47 multiple myeloma cell lines against the NCATS MIPE library collection: KMS11_JCRBsus cell viability assay (AID 1919873); settings: KMS11 myeloma viability, CellTiter-Glo ATP luminescence, 48 h; series mostly up to 45.8 µM; further: nearly all actives have a fitted effect of over 50% in size; further: potency means the concentration at half of the fitted maximal effect
Procedure, shortened: as §1

[7] = Quantitative High-Throughput drug screen in 47 multiple myeloma cell lines against the NCATS MIPE library collection: PE2_PLB cell viability assay (AID 1919869); settings: PE2_PLB myeloma cells viability, ATP luminescence, 48 h; series mostly up to 45.8 µM; further: nearly all actives have a fitted effect of over 35% in size; further: potency means the concentration at half of the fitted maximal effect
Procedure, shortened: as §1

[8] = Quantitative High-Throughput drug screen in 47 multiple myeloma cell lines against the NCATS MIPE library collection: KMS28BM_JCRB cell viability assay (AID 1919874); settings: CellTiter-Glo ATP, 48 h; series mostly up to 45.8 µM; further: nearly all actives have a fitted effect of over 35% in size; further: potency means the concentration at half of the fitted maximal effect
Procedure, shortened: as §1

[9] = Quantitative High-Throughput drug screen in 47 multiple myeloma cell lines against the NCATS MIPE library collection: XG1_PLB cell viability assay (AID 1919866); settings: CellTiter-Glo ATP, 48 h; series mostly up to 45.8 µM; further: potency means the concentration at half of the fitted maximal effect; nearly all actives have a fitted effect of over 35% in size
Procedure, shortened: as §1

[10] = biological target: Cytochrome P450 3A4 (Homo sapiens) (UniProt P08684); test: qHTS for inhibitors of CYP3A4 against the NCATS DSHEA and TCM libraries (AID 1919971); settings: recombinant CYP3A4 enzyme activity, luminescence qHTS; series mostly up to 34.1 µM;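 further: on the % scale 0 is the no-effect control and ±100 the full control effect; inhibition lowers luminescence from luciferin made by CYP3A4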
Procedure, shortened: (§2)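 Substances were tested against enzyme with a pro-luciferin substrate; minus-enzyme wells served as background. After NADPH-initiated oxidation (30-45 min, RT), light was generated with P450-Glo reagent.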

[11] = biological target: Cytochrome P450 2C9 (Homo sapiens) (UniProt P11712); test: qHTS for inhibitors of CYP2C9 against the NCATS DSHEA and TCM libraries (AID 1919973); settings: recombinant CYP2C9 enzyme activity, luminescence; series mostly up to 34.1 µM;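 further: luminogenic pro-luciferin CYP2C9 substrate turned into luciferin with NADPH regeneration; on the % scale 0 is the no-effect control and ±100 the full control effect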
Procedure, shortened: as §2

[12] = KB-3-1 P-gp reporter qHTS against the NCATS DSHEA and TCM libraries (AID 1919975); settings: KB-3-1 parental cells, CellTiter-Glo luminescence viability, 72 h; series mostly up to 26.1 µM; further: 0% is about no effect
Procedure, shortened: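 Cell viability by CellTiter-Glo luminescence following ~72 h compound exposure (concentration-response). Uses parental, non-P-gp-overexpressing KB-3-1 line, 500 cells/well in DMEM/10% FBS, attached ~4 h before dosing.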

[13] = qHTS Counterscreen for compound interference against the NCATS DSHEA and TCM libraries (AID 1919978); settings: firefly luciferase detection reagent interference, luminescence;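 further: compounds preincubated with 1 µM D-luciferin or buffer before detection reagent; % of control where 0% means no effect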
Procedure, shortened: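 With 1 uM D-luciferin or phosphate buffer only, compounds at final 19.5 nM–39.8 uM were incubated for 15 min at room temperature. Luciferase detection reagent was then added, and luminescence was measured after a further 30 min at room temperature.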

[14] = Dual reporter qHTS for agonist of Pregnane X Receptor (hPXR) against the NCATS DSHEA and TCM libraries: Fluorescence readout (AID 1920058); settings: PXR dual reporter cells; series mostly up to 40 µM; further: potency means the concentration at half of the fitted maximal effect
Procedure, shortened: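 Fluorescence read-out for cell viability: CellTiter-Fluor, 1 h at 37 °C, Ex/Em 405/540 nm. This followed ~24 h treatment of hPXR-Luc HepG2 cells with substances in agonist mode.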

[15] = biological target: Nuclear receptor subfamily 1 group I member 2 (Homo sapiens) (UniProt O75469); test: Dual reporter qHTS for agonist of Pregnane X Receptor (hPXR) against the NCATS DSHEA and TCM libraries: Luminescence readout (AID 1920059); settings: hPXR dual reporter cells, luciferase luminescence agonist; series mostly up to 40 µM; further: 0% is about no effect
Procedure, shortened: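 hPXR-LucHepG2 cells in phenol red-free DMEM with 5% charcoal-stripped FBS, 2000 cells/well, attached 5 h, then exposed 24 h at 37C to compounds; rifampicin as positive agonist control (2.8 nM–92 uM). Luciferase luminescence read.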

[16] = biological target: Nuclear receptor subfamily 1 group I member 2 (Homo sapiens) (UniProt O75469); test: Dual reporter qHTS for antagonist of Pregnane X Receptor (hPXR) against the NCATS DSHEA and TCM libraries: Luminescence Readout (AID 1920060); settings: hPXR dual reporter cells, luciferase luminescence, antagonist mode; series mostly up to 40 µM;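 further: HepG2 cells carrying hPXR luciferase reporter stimulated with rifampicin at 2 µM; 0% is about no effect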
Procedure, shortened: (§3)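 hPXR-Luc HepG2 cells exposed 24 h at 37 C to compounds with 2 uM rifampicin in antagonist mode; luciferase luminescence measured by ONE-Glo, with CellTiter-Fluor viability read beforehand.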

[17] = Dual reporter qHTS for antagonist of Pregnane X Receptor (hPXR) against the NCATS DSHEA and TCM libraries: Fluorescence Readout (AID 1920061); settings: PXR dual reporter cells, antagonist mode; series mostly up to 40 µM; further: 0% is about no effect
Procedure, shortened: as §3

Chain of Nuclear receptor subfamily 1 group I member 2 (Homo sapiens) (O75469 whole entry, looked up): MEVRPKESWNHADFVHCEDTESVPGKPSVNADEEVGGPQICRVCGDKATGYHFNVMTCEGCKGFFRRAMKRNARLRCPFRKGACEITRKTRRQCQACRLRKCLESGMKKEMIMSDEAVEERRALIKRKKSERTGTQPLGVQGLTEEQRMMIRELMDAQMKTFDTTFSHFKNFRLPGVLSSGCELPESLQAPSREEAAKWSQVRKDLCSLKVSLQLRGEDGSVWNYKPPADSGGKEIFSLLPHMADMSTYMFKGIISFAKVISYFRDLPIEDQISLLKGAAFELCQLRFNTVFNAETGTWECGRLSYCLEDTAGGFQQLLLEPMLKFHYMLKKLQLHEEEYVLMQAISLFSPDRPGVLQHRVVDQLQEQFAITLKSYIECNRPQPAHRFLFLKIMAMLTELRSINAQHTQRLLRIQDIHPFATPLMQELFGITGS
Chain of Cytochrome P450 3A4 (Homo sapiens) (P08684 whole entry, looked up): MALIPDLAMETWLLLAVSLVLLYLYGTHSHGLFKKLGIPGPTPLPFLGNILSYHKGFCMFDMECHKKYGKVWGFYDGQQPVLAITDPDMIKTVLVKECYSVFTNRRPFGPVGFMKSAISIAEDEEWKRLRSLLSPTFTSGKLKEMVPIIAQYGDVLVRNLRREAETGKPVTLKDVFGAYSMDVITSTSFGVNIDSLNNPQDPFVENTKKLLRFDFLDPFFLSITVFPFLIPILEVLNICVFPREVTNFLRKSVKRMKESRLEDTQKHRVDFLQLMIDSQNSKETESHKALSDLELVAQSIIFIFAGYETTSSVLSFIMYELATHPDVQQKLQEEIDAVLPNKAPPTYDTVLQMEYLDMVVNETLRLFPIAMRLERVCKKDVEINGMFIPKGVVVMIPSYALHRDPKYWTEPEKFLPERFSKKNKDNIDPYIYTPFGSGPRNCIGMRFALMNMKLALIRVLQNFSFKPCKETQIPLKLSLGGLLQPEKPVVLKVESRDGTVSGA
Chain of Cytochrome P450 2C9 (Homo sapiens) (P11712 whole entry, looked up): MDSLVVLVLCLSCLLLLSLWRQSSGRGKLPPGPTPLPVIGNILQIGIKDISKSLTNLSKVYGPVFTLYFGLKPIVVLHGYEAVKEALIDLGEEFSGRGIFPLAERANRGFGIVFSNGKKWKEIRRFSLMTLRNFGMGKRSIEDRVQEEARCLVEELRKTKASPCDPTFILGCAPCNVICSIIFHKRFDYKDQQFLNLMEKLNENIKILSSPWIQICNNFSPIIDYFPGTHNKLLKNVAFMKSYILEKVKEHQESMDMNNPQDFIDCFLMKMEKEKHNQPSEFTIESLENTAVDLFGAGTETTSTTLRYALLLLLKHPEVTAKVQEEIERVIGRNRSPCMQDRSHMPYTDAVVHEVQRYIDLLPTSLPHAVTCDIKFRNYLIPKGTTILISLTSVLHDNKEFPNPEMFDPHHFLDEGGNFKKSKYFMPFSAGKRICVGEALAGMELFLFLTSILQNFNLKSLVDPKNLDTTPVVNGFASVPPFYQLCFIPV

CSc1cccc(Nc2ncc3cc(-c4c(Cl)cccc4Cl)c(=O)n(C)c3n2)c1
active: Potency [1] 0.118 µM | Potency [2] 0.0166 µM | Potency [3] 0.187 µM | Potency [4] 2.35 µM | Potency [5] 1.32 µM | Potency [6] 0.187 µM

CN(C)S(=O)(=O)c1ccc2c(c1)C(=Cc1cc3c([nH]1)CCCC3)C(=O)N2
active: Potency [1] 2.64 µM | Potency [2] 3.32 µM | Potency [7] 3.72 µM

COc1c(C)c2c(c(O)c1CC=C(C)CCC(=O)O)C(=O)OC2
inactive: Potency [3]
active: Potency [1] 5.9 µM | Potency [7] 3.32 µM | Potency [4] 7.43 µM | Potency [5] 11.8 µM

CN(C)CCN(Cc1ccc(Cl)cc1)c1ccccn1
inactive: Potency [5] | Potency [6]
active: Potency [1] 20.9 µM | Potency [2] 16.6 µM

CN(C)CCN(C)C(=O)c1ccc(NC(=O)Nc2ccc(-c3nc(N4CCOCC4)c4ccn(CC(F)(F)F)c4n3)cc2)cc1
active: Potency [1] 0.0469 µM | Potency [2] 0.0074 µM | Potency [7] 0.0074 µM | Potency [4] 0.0833 µM | Potency [5] 0.187 µM | Potency [6] 0.0372 µM | Potency [8] 0.0148 µM

CC[C@H](CC#N)OC(=O)N[C@@H](C)c1cccc(NC(=O)Nc2ccc(-c3cnco3)c(OC)c2)c1
active: Potency [1] 1.32 µM | Potency [2] 1.18 µM | Potency [7] 4.18 µM | Potency [3] 1.32 µM | Potency [4] 2.64 µM | Potency [6] 0.372 µM | Potency [8] 2.09 µM

CC(C)(F)C[C@H](N[C@@H](c1ccc(-c2ccc(S(C)(=O)=O)cc2)cc1)C(F)(F)F)C(=O)NC1(C#N)CC1
active: Potency [7] 6.62 µM | Potency [4] 20.9 µM
inactive: Potency [1] | Potency [3] | Potency [5] | Potency [6] | Potency [8]

COc1cc([C@H]2Oc3cc([C@H]4Oc5cc(O)cc(O)c5C(=O)[C@H]4O)ccc3O[C@H]2CO)ccc1O
active: Potency [9] 16.6 µM | Potency [6] 7.43 µM

NS(=O)(=O)c1cc(Cl)c(Cl)c(S(N)(=O)=O)c1
inactive: Potency [1] | Potency [7] | Potency [3] | Potency [4] | Potency [5] | Potency [8]

CCOC(=O)[C@H](CCc1ccccc1)N[C@@H](C)C(=O)N1CCCC1C(=O)O (stereo not given in full)
inactive: Potency [7] | Potency [4] | Potency [6] | Potency [8]
active: Potency [1] 20.9 µM | Potency [3] 26.4 µM

C=C[C@@H]1CN2CCC1C[C@@H]2C(O)c1ccnc2ccc(OC)cc12 (stereo not given in full)
inactive: Potency [2] | Potency [7] | Potency [5] | Potency [6] | Potency [8]

COc1ccc(Cn2ccc3ccc(C(=O)NO)cc32)cc1
inactive: Potency [4] | Potency [5]
active: Potency [1] 9.35 µM

COc1ccc(CCN(C)CCCOc2ccc(S(=O)(=O)c3[nH]c4ccccc4c3C(C)C)cc2)cc1OC
inactive: Potency [2] | Potency [5]
active: Potency [7] 18.7 µM | Potency [4] 18.7 µM | Potency [8] 13.2 µM

CCC(=O)OCC(=O)[C@@]1(OC(=O)CC)[C@@H](C)C[C@@H]2[C@H]3CCC4=CC(=O)C=C[C@]4(C)[C@@]3(F)[C@@H](O)C[C@@]21C
active: Potency [1] 11.8 µM | Potency [3] 7.43 µM | Potency [6] 0.0526 µM

CC[C@H](C)n1cc(C)c2c(C(=O)NCc3c(C)cc(C)[nH]c3=O)cc(-c3ccc(N4CCNCC4)nc3)cc21
active: Potency [1] 11.8 µM | Potency [7] 23.5 µM | Potency [6] 23.5 µM | Potency [8] 23.5 µM

CC1=C(C(=O)Nc2cc3cn[nH]c3cc2F)C(c2ccc(C(F)(F)F)cc2)CC(=O)N1 (stereo not given)
active: Potency [2] 8.33 µM | Potency [3] 10.5 µM
inactive: Potency [7] | Potency [4] | Potency [5] | Potency [6] | Potency [8]

COc1cc([C@@H]2c3cc4c(cc3[C@@H](O[C@@H]3O[C@@H]5CO[C@@H](C)O[C@@H]5[C@H](O)[C@@H]3O)[C@H]3COC(=O)[C@H]23)OCO4)cc(OC)c1O
active: Potency [2] 0.418 µM | Potency [7] 1.18 µM

Cc1cnc(CNC(=O)c2c(=O)c3ccc(N4CCCN(C)CC4)nc3n3c2sc2ccccc23)cn1
inactive: Potency [1] | Potency [7] | Potency [6] | Potency [8]

Cc1cc2nc3c(=O)[nH]c(=O)nc-3n(CC(O)C(O)C(O)CO)c2cc1C (stereo not given)
inactive: Potency [2] | Potency [7] | Potency [5] | Potency [6] | outcome [10] | Potency [11] | outcome [12] | max response [13] 1.01% | Potency [15] | outcome [16] | outcome [17]
active: Potency [14] 28.2 µM

CCC(=O)N1CCN(c2ccc(-n3c(=O)ccc4cnc5ccc(-c6cnc7ccccc7c6)cc5c43)cc2C(F)(F)F)CC1
active: Potency [2] 0.0469 µM | Potency [7] 0.0093 µM | Potency [5] 0.0264 µM

CCN1C[C@H](C)n2c(c(O)c3c(=O)n(Cc4ccc(F)c(Cl)c4)nc(C(=O)NC)c32)C1=O
active: Potency [8] 13.2 µM
inactive: Potency [2] | Potency [7] | Potency [5] | Potency [6]

Cc1cc(CS(=O)(=O)c2ccccc2)cc(OCc2ccc(CN3CCC[C@H]3CO)cc2)c1
active: Potency [1] 0.296 µM
inactive: Potency [5] | Potency [8]

Cc1ccccc1C(=O)c1ccc(Nc2ccc(Br)cc2N)cc1Cl
active: Potency [1] 16.6 µM | Potency [7] 18.7 µM | Potency [4] 11.8 µM | Potency [5] 23.5 µM | Potency [6] 18.7 µM

NC(=O)c1nnn(Cc2cc(Cl)c(C(=O)c3ccc(Cl)cc3)c(Cl)c2)c1N
active: Potency [1] 20.9 µM | Potency [7] 23.5 µM | Potency [6] 16.6 µM

O=C1CN2Cc3c(ccc(Cl)c3Cl)N=C2N1
inactive: Potency [2]
active: Potency [7] 20.9 µM | Potency [4] 18.7 µM

C[C@@H](O[C@H]1OCCN(Cc2n[nH]c(=O)[nH]2)[C@@H]1c1ccc(F)cc1)c1cc(C(F)(F)F)cc(C(F)(F)F)c1
active: Potency [2] 33.2 µM | Potency [7] 20.9 µM | Potency [3] 20.9 µM | Potency [4] 23.5 µM

Cc1cc(C(C)Nc2ccccc2)c2nc(N3CCOCC3)cc(=O)n2c1 (stereo not given)
active: Potency [1] 3.32 µM
inactive: Potency [4] | Potency [5]

Cc1cn([C@@H]2C[C@@H](O)[C@H](CO)O2)c(=O)[nH]c1=O
inactive: Potency [2] | Potency [7] | Potency [3] | Potency [5] | Potency [6] | Potency [8]

OCCn1cc(-c2ccc3c(c2)CCC3=NO)c(-c2ccncc2)n1
inactive: Potency [4] | Potency [5]
active: Potency [1] 16.6 µM | Potency [3] 20.9 µM

CC(C)(O)CC(=O)NCCn1ccc2ncnc(Nc3ccc(Oc4cccc(C(F)(F)F)c4)c(Cl)c3)c21
inactive: Potency [1]
active: Potency [7] 23.5 µM | Potency [8] 26.4 µM
